# Hits are enriched below; roughly 11% of the tested compounds scored in any of these assays.
# hNpr1 antagonist: human Npr1 receptor antagonism | P16066 | HEK293 hNpr1 GloSensor cGMP, ANP-stimulated luminescence | Potency, µM (doses to about 46.3 µM), most hits filed as inhibitors | 76,000 compounds, 1.6% hits | AID 1347048; calls by dose curve; note: nearly all actives have a fitted effect of over 60% in size
#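 Compound pre-incubated 30 min at room temperature on GloSensor-loaded HEK293 cells stably carrying hNpr1 and the pGS-40F cGMP biosensor. Stimulation uses hNppA at 0.1 nM final; luminescence is taken at baseline and 20 min post-agonist.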
# HEK cytotox: HEK 293 cell cytotoxicity. HEK 293 viability, ATP luminescence (CellTiter-Glo), 48-72 h. Potency, µM (series often up to 115 µM), actives largely listed as inhibitors. 94,000 compounds, 6.6% hits. AID 1345083; note: nearly all actives have a fitted effect of over 60% in size
#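 Cells seeded first (HEK 293, 250 cells/well), then compound added by pintool. Incubation ran 48 or 72 hr at 37 degree Celsius. CellTiter-Glo was added and luminescence imaged after 10 min at room temperature.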
# NIH3T3 tox: kills NIH 3T3 cells. 94,000 compounds, 4.3% hits. Potency, µM (doses to about 96.7 µM), hits mostly inhibitors. NIH 3T3 viability, CellTiter-Glo ATP luminescence, 48-72 h; note: nearly all actives have a fitted effect of over 55% in size
#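 Viability of NIH 3T3 cells after 48 or 72 hr compound treatment at 37 °C was assessed by CellTiter-Glo, with luminescence imaged following a 10 min room-temperature step.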
# FLuc inh-1: blocks purified firefly luciferase enzyme activity; purified P. pyralis luciferase, luminescence, biochemical; Potency, µM (highest dose often 115 µM), hits mostly inhibitors; 76,000 compounds, 2.5% hits; AID 1347043; note: nearly all actives have a fitted effect of over 65% in size
# Target sequence (P08659 whole entry, looked up): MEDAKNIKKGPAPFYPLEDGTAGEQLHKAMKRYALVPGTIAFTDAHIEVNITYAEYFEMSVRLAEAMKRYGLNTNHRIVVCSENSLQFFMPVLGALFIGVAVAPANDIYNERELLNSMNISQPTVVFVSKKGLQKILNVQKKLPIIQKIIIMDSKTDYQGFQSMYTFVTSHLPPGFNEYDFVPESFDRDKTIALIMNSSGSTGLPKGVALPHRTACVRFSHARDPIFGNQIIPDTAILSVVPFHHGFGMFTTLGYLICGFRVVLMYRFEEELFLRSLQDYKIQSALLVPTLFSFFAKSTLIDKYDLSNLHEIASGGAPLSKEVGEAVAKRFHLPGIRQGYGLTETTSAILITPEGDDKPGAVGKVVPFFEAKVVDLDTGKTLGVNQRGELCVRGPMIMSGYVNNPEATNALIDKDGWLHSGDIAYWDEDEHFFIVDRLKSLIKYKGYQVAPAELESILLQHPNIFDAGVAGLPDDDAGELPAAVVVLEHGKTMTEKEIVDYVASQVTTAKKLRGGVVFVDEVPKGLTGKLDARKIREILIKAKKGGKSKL
#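 Purified 10nM P. pyralis luciferase with 10uM D-luciferin and 10uM ATP in 50mM Tris acetate pH 7.5, 10mM Mg acetate, 0.01% Tween-20, 0.05% BSA. qHTS titration; luminescence read by CCD imager.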
# FLuc SDR no ATP: binders stabilizing firefly luciferase, without ATP; shares compounds with FLuc inh-1; Purified FLuc-C-HiBiT, Nano-Glo HiBiT luminescence, no ATP; Potency, µM (doses to about 32.7 µM), hits mostly activators; 1,300 compounds, 7.8% hits; AID 1963318; note: nearly all actives have a fitted effect of over 55% in size
# FLuc SDR ATP: stabilizes firefly luciferase with ATP present; purified FLuc-C-HiBiT + ATP, HiBiT complementation luminescence; shares compounds with FLuc inh-1; Potency, µM (doses to about 32.7 µM), usual class: activators; 1,300 compounds, 8.7% hits;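 note: signal reports ligand binding via conformational change of the enzyme rather than luciferase catalysis; nearly all actives have a fitted effect of over 55% in size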
# FLuc inh-2: inhibitors of firefly luciferase enzymatic activity; shares compounds with FLuc inh-1; AID 1963320; Potency, µM (highest dose often 32.7 µM), most hits filed as inhibitors; 1,300 compounds, 42% hits; purified FLuc-C-HiBiT enzyme, luciferin luminescence; note: nearly all actives have a fitted effect of over 70% in size
# A number is an active result; 0 = inactive; ? = inconclusive; - = no result shown; [ ] = another dose, or the depositor's remark. Unless noted, calls come from the whole dose curve; as a rule, active = well fitted curve in the direction sought with a large enough effect; inconclusive = small, poorly fitted or top-dose-only effect, or another doubt; inactive = no such curve, though single readings can be large; an effect the other way counts as inactive or inconclusive.
SMILES,hNpr1 antagonist,HEK cytotox,NIH3T3 tox,FLuc inh-1,FLuc SDR no ATP,FLuc SDR ATP,FLuc inh-2
O=C(NCCNC(=O)c1ccc(-c2cccc(C(F)(F)F)c2)cc1)NC1CCCC1,-,0,0,-,-,-,-
O=C(Nc1cccc(-c2ccc(N3CCOCC3)nn2)c1)Nc1ccccc1F,?,18µM,?,1.6µM,?,?,2.8µM
Brc1ccccc1-n1ncc2c1ncn1nc(Cc3ccccc3)nc21,-,-,-,-,0,0,0
c1ccc(CCCNc2nccc(-c3ccccn3)n2)nc1,0,?,0,10µM,0,0,0
CCn1cc(-c2ccc(OC)cc2)cc1C(=O)O,0,?,0,25.1µM,0,0,?
CC(Cn1cccn1)Nc1ccc(-c2nc(-c3ccccc3F)no2)cn1 (stereo not given),?,44.7µM,?,3.55µM,0,?,9.89µM
Cn1c(=O)c2ccnn2c2ccc(C(=O)Nc3ccc4c(c3)OCCO4)cc21,0,35µM,0,10µM,0,0,9.9µM
CN(C)C1CCN(c2ccc(-c3nc(CCCc4ccccc4)no3)cn2)CC1,0,28µM,35µM,5.6µM,0,0,0
CCCNC(=O)N1CCC(c2noc(COc3ccc(F)cc3)n2)C1 (stereo not given),?,?,0,0,-,-,-
Cc1ccc(-c2cc3c(=O)n(CCNC(=O)Cc4cccc(F)c4)ccn3n2)c(C)c1,0,?,?,3.5µM,?,?,5.6µM
O=C1c2cnc(-c3cccc(CO)c3)nc2OCCN1c1cccc(C(F)(F)F)c1,?,?,18µM,11µM,0,0,?
COc1cc(C(=O)NC2CCCN(c3cc(-c4ccc(F)cc4)[nH]n3)C2)cc(OC)c1OC (stereo not given),0,?,?,12.6µM,0,0,?
CSc1ccc(/C=C/c2nc3ccccc3n2S(=O)(=O)c2ccc(F)c(C)c2)cc1,-,-,-,-,5µM,?,0.7µM
Cc1ccc(-c2cccc(COc3cnc4c(ccn4CC(=O)O)c3)c2)cc1,0,?,0,7.9µM,0,0,?
COc1ccc(CNC(=O)Nc2cccc(-c3ccc(N4CCOCC4)nn3)c2)cc1,0,?,0,0.89µM,?,?,2µM
COc1ccc(-c2noc([C@@H]3CCCN3C3CCCCC3)n2)cn1,0,?,?,0,-,-,-
Cc1ccc(NC(=O)N2CCc3c(C(=O)NCCc4ccccn4)cccc32)cc1,0,?,?,5.6µM,?,11µM,4.4µM
Cc1ccc2nc(-c3ccc(NC(=O)Cc4ccccc4)cc3)sc2c1,-,-,-,-,0,0,?
CCCNC(=O)N1CCC(Oc2ccccc2)C1 (stereo not given),0,0,0,0,-,-,-
CCOc1ccc(/C=C/c2nc3ccccc3n2S(=O)(=O)c2cccc(Cl)c2)cc1,-,-,-,-,3.1µM,?,0.39µM
CNC(=O)C1CCCN1c1nccc(Nc2ccccc2F)n1 (stereo not given),-,0,0,-,-,-,-
Cc1cc(-c2cc3c(cn2)CN(Cc2ccccn2)CCN3)ccn1,0,?,89µM,14µM,0,0,?
COc1ccc(-c2ccc(C(=O)N3CCN(C(=O)N4CCOCC4)CC3)cc2)nn1,-,0,0,-,-,-,-
CN(C)c1cccc(C(=O)NC2CCN(c3cc(-c4ccc(Cl)cc4)[nH]n3)C2)c1 (stereo not given),0,?,?,12.6µM,0,?,?
CCCNC(=O)c1cccc2c1CCN2C(=O)Nc1cccc(C)c1,0,?,0,5µM,?,3.5µM,2.5µM
SMILES,hNpr1 antagonist,HEK cytotox,NIH3T3 tox,FLuc inh-1,FLuc SDR no ATP,FLuc SDR ATP,FLuc inh-2
COc1ccc2cc(C3CN(Cc4cc5n(n4)CCNC5)CCO3)ccc2c1 (stereo not given),0,?,?,0,-,-,-
CNC(=O)[C@@H]1[C@@H](OC(N)=O)C(=O)N(C)C12CCN(C(=O)c1ccccc1OC(F)(F)F)CC2,-,0,?,-,-,-,-
Clc1ccc(-c2cc3c(cn2)CN(Cc2ccncc2)CCN3)cc1,?,89µM,?,2.2µM,0,?,16µM
CC(C)(C)CN1CCNc2cc(Nc3cccnc3)ncc2C1,0,0,?,1.58µM,?,?,6.4µM
Cc1noc(C)c1-c1cc2cc(C(C)C)oc2c(-c2cccnc2)n1,0,?,?,0,-,-,-
O=C(NCc1ccc(F)cc1)Nc1cccc(-c2ccc(N3CCOCC3)nn2)c1,?,?,0,1.3µM,?,?,1.8µM
CC1=C[C@@H](CN2CCC(O)CC2)[C@H](C(C)C)C[C@H]1Cc1nnc(-c2ccncc2)o1,0,?,?,0,-,-,-
OC1CC([C@H](NC2CSCCSC2)c2ccc3c(c2)CCO3)C1 (stereo not given in full),0,0,?,0,-,-,-
C=CCOC(=O)C1=C(C)N=C2SC=C(CC(=O)N3CCCC3)N2C1c1ccc(OC)cc1OC (stereo not given),0,?,0,0,-,-,-
Cc1ccc(-c2cc3c(=O)n(CCNC(=O)c4cccc(C#N)c4)ccn3n2)c(C)c1,?,45µM,35µM,2µM,?,?,3.1µM
CCCn1ncc(-c2nc(-c3ccncc3)no2)c1C,?,35µM,?,2.5µM,?,?,8.8µM
COc1ccccc1-c1cc(C(=O)NCc2cccnc2)nc2c1cnn2C,-,0,0,-,-,-,-
Cc1oc2c(c1C(=O)N(C)C)CN(S(=O)(=O)c1ccccc1)CC2,0,0,0,0,-,-,-
Cn1nc(-c2ccc3c(c2)OCCO3)nc1N1CCCCC1,?,0,?,3.98µM,?,?,9.89µM
CC(=O)N(C1CCOCC1)C1CCN(S(=O)(=O)c2ccc(F)c(F)c2)CC1,-,0,0,-,-,-,-
O=C(Nc1cccc(-c2ccc(N3CCCC3)nn2)c1)c1c(F)cccc1F,0,40µM,?,7.1µM,?,?,8.8µM
O=C1CCN(C(=O)[C@@H]2CCCN2C(=O)Nc2ccc3c(c2)OCCO3)CCCCCCN1,0,0,0,0,-,-,-
O=C(Nc1nc2ccccc2s1)c1ccc2c(c1)OCCN(CCC(F)(F)F)C2,?,20µM,?,12.6µM,0,0,?
CCNC(=O)N1CCC(Oc2ccccc2-c2nc(-c3cnccn3)no2)C1 (stereo not given),0,0,0,0,-,-,-
O=C(O)C1CN(Cc2ccc(-c3nc4cc(Cc5ccccc5F)ccc4s3)c(F)c2)C1,-,-,-,-,0[5.62 µM],0[5.62 µM],0[5.62 µM]
O=C(c1ccc(F)cc1)N1CCC(C(=O)N2CCCC(c3nc4ncccc4[nH]3)C2)CC1 (stereo not given),-,0,0,-,-,-,-
COc1cccc(-c2cccc(COc3cnc4c(ccn4CC(=O)O)c3)c2)c1F,0,0,?,13µM,0,0,13µM

# Source: PubChem BioAssay (National Center for Advancing Translational Sciences (NCATS))
